The source of these data is publication PMC7862700, “An all-to-all approach to the identification of sequence-specific readers for epigenetic DNA modifications on cytosine”.

Common to all, as to experiment: DAPPL (digital affinity profiling via proximity ligation, sequencing); 10 mM Tris-HCl pH 7.5, 50 mM NaCl, 1 mM DTT, 4% glycerol, room temperature, 30 min; GST-TFs on glutathione beads, 16-mer random dsDNA library, 0.1% formaldehyde crosslink after washing; high values mean tight binding
Common to all, as to conditions: protein: recombinant; tags: N-terminal GST; dsDNA, one strand shown

The target of one assay is T1, ERF (Homo sapiens, UniProt P50548 1-548).
T1 sequence: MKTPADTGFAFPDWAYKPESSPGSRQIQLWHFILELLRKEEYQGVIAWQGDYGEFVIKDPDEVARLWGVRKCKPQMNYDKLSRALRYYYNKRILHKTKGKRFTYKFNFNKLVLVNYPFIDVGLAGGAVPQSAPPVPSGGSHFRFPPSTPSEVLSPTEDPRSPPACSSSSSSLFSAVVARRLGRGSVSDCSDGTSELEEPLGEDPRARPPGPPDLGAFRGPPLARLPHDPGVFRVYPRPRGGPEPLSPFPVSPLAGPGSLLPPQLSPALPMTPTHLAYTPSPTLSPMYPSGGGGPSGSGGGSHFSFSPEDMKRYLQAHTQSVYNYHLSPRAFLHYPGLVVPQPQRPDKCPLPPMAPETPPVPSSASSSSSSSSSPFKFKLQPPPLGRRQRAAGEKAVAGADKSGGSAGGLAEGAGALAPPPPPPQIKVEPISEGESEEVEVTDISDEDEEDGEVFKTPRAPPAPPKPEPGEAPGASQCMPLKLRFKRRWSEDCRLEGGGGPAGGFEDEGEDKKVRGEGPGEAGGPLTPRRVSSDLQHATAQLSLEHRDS
The method in brief:
(§1)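 The binding signal reported is, for every hexamer, its read frequency for a factor over its read frequency for the tag-only sample. Reads came from pools of yeast-expressed, GST-fused human transcription factors on glutathione beads, barcoded with DNA and mixed with that sample, which were incubated with 200 nmole of a random double-stranded 16-mer DNA library in Tris/NaCl/DTT/glycerol buffer at room temperature for 30 min. After washing, the pools were crosslinked with 0.1% formaldehyde, proximity-ligated with BsaI/T4 ligase for 1 h at 37 °C, PCR-amplified and sequenced on an Illumina NextSeq500.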

The target of the next assay is T2, ETV3L (Homo sapiens, UniProt Q6ZN32 1-361).
T2 sequence: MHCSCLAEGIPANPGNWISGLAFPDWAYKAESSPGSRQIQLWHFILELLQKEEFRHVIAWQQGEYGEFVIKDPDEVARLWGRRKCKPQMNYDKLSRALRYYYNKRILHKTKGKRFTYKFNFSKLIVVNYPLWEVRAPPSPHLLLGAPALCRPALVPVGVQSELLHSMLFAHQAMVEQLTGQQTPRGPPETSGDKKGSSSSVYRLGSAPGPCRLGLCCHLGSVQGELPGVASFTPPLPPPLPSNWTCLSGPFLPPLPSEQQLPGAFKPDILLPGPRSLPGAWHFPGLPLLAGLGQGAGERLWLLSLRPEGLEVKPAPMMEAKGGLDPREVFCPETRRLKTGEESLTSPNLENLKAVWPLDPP
The method in brief: as §1

A further assay deals with T3, ETS2 (Homo sapiens, UniProt P15036 1-469).
T3 sequence: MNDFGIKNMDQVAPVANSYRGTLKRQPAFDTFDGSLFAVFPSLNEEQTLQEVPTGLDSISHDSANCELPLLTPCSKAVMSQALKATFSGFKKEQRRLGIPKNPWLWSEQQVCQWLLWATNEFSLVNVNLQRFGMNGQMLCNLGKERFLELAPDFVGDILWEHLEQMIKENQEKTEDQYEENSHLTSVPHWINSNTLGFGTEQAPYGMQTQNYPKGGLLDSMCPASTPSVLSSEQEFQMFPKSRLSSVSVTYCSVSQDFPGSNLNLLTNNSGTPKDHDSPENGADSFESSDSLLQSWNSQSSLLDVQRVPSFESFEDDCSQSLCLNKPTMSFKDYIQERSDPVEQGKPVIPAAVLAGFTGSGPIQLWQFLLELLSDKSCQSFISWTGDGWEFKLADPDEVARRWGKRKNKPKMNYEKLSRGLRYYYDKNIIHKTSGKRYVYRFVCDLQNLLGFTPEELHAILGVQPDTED
The method in brief: as §1

The next assay concerns the target T4, SPDEF (Homo sapiens, UniProt O95238 1-335).
T4 sequence: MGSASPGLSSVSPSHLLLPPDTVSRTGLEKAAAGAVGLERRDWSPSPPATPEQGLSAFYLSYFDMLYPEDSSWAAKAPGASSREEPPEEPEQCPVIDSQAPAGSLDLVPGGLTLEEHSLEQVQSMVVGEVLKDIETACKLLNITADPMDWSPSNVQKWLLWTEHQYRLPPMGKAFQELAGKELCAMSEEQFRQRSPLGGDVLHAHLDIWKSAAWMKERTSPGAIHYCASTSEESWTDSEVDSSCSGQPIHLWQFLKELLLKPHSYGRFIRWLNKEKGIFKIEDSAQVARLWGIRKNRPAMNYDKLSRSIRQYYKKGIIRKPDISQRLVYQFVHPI
The gist of the method:
as §1

Another assay addresses T5, ETV7 (Homo sapiens, UniProt Q9Y603 1-341).
T5 sequence: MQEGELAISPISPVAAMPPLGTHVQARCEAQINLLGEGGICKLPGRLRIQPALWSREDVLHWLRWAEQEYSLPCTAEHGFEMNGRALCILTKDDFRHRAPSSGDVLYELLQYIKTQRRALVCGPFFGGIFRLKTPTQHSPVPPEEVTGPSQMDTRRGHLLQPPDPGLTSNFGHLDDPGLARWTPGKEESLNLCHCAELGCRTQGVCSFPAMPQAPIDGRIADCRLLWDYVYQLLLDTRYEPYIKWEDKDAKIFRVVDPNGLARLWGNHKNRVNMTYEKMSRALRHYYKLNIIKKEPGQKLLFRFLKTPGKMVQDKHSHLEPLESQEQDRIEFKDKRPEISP
The method in brief: as §1

For a further assay, the target named is T6, ELF5 (Homo sapiens, UniProt Q9UKW6-2 1-255).
T6 sequence: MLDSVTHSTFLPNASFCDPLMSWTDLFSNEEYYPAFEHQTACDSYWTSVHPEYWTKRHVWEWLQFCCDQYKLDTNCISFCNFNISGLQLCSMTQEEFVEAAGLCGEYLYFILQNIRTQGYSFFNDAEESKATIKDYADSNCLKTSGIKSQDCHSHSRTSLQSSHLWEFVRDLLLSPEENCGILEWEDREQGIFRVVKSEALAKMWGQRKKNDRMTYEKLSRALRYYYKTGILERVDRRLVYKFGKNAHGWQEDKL
The method in brief:
as §1

A further assay addresses T7, ETV3 (Homo sapiens, UniProt P41162-2 1-143).
T7 sequence: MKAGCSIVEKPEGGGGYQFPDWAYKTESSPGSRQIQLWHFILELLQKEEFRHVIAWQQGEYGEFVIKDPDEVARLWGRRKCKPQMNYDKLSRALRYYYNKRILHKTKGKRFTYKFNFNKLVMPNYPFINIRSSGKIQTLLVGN
The method in brief:
as §1

The target in a further assay is ETV6 (Homo sapiens, UniProt P41212 1-452). The gist of the method: as §1
Sequence of ETV6 (P41212 whole entry): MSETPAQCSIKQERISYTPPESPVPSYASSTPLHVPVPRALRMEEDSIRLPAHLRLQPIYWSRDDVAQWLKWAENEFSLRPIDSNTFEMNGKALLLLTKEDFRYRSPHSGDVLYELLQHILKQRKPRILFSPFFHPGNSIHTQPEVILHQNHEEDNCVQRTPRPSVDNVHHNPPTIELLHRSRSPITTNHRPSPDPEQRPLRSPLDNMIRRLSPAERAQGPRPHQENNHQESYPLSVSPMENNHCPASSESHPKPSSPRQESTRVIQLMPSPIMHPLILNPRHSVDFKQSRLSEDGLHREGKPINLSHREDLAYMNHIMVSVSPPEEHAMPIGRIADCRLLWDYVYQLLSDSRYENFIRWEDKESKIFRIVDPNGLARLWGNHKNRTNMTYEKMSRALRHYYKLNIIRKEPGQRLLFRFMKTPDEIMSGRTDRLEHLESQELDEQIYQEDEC

With GATGTT, the binding signal with ERF is 1.24 fold enrichment (6-mer frequency, TF over GST control); with ETV3L, 1.31 fold enrichment (6-mer frequency, TF over GST control); in the assay with ETS2 it was 1.24 fold enrichment (6-mer frequency, TF over GST control); with SPDEF, 1.51 fold enrichment (6-mer frequency, TF over GST control); with ETV7 it was 1.21 fold enrichment (6-mer frequency, TF over GST control); with ELF5, 1.32 fold enrichment (6-mer frequency, TF over GST control). In addition, the binding signal is 1.34 fold enrichment (6-mer frequency, TF over GST control) in the assay with ETV3 and 1.3 fold enrichment (6-mer frequency, TF over GST control) with ETV6.

As for AAACCC, the binding signal in the assay with ERF is 1.28 fold enrichment (6-mer frequency, TF over GST control); with ETV3L it was 1.29 fold enrichment (6-mer frequency, TF over GST control); in the assay with ETS2 it was 1.26 fold enrichment (6-mer frequency, TF over GST control); with SPDEF, 1.34 fold enrichment (6-mer frequency, TF over GST control); with ETV7 it was 1.25 fold enrichment (6-mer frequency, TF over GST control); with ELF5, 1.31 fold enrichment (6-mer frequency, TF over GST control). In addition, the binding signal with ETV3 was 1.29 fold enrichment (6-mer frequency, TF over GST control); with ETV6, 1.34 fold enrichment (6-mer frequency, TF over GST control).

Consider CCCTCG, for which the binding signal with ERF is 1.24 fold enrichment (6-mer frequency, TF over GST control); in the assay with ETV3L, 1.24 fold enrichment (6-mer frequency, TF over GST control); in the assay with ETS2, 1.29 fold enrichment (6-mer frequency, TF over GST control); with SPDEF, 1.23 fold enrichment (6-mer frequency, TF over GST control); in the assay with ETV7, 1.3 fold enrichment (6-mer frequency, TF over GST control); with ELF5 it was 1.19 fold enrichment (6-mer frequency, TF over GST control). Besides, the binding signal is 1.16 fold enrichment (6-mer frequency, TF over GST control) with ETV3 and 1.18 fold enrichment (6-mer frequency, TF over GST control) with ETV6.

As for AATCCT, the binding signal in the assay with ERF was 1.21 fold enrichment (6-mer frequency, TF over GST control); with ETV3L it was 1.24 fold enrichment (6-mer frequency, TF over GST control); with ETS2, 1.32 fold enrichment (6-mer frequency, TF over GST control); in the assay with SPDEF, 1.45 fold enrichment (6-mer frequency, TF over GST control); with ETV7 it was 1.41 fold enrichment (6-mer frequency, TF over GST control); with ELF5 it was 1.61 fold enrichment (6-mer frequency, TF over GST control). The binding signal was 1.37 fold enrichment (6-mer frequency, TF over GST control) in the assay with ETV3 and 1.29 fold enrichment (6-mer frequency, TF over GST control) in the assay with ETV6.

Consider ATCTTC, for which the binding signal was 1.45 fold enrichment (6-mer frequency, TF over GST control) in the assay with ERF; 1.63 fold enrichment (6-mer frequency, TF over GST control) in the assay with ETV3L; 1.6 fold enrichment (6-mer frequency, TF over GST control) in the assay with ETS2; 1.55 fold enrichment (6-mer frequency, TF over GST control) with SPDEF; 1.43 fold enrichment (6-mer frequency, TF over GST control) with ETV7; 1.82 fold enrichment (6-mer frequency, TF over GST control) with ELF5. Further, the binding signal is 1.49 fold enrichment (6-mer frequency, TF over GST control) with ETV3 and 1.54 fold enrichment (6-mer frequency, TF over GST control) in the assay with ETV6.

CTGGTT: the binding signal in the assay with ERF was 1.2 fold enrichment (6-mer frequency, TF over GST control); with ETV3L, 1.35 fold enrichment (6-mer frequency, TF over GST control); in the assay with ETS2, 1.29 fold enrichment (6-mer frequency, TF over GST control); in the assay with SPDEF, 1.39 fold enrichment (6-mer frequency, TF over GST control); in the assay with ETV7, 1.28 fold enrichment (6-mer frequency, TF over GST control); with ELF5, 1.38 fold enrichment (6-mer frequency, TF over GST control). Moreover, the binding signal in the assay with ETV3 is 1.45 fold enrichment (6-mer frequency, TF over GST control); with ETV6, 1.32 fold enrichment (6-mer frequency, TF over GST control).

CCTACT: the binding signal in the assay with ERF is 1.7 fold enrichment (6-mer frequency, TF over GST control); with ETV3L, 1.53 fold enrichment (6-mer frequency, TF over GST control); with ETS2, 1.7 fold enrichment (6-mer frequency, TF over GST control); in the assay with SPDEF it was 1.49 fold enrichment (6-mer frequency, TF over GST control); in the assay with ETV7, 1.35 fold enrichment (6-mer frequency, TF over GST control); with ELF5 it was 1.82 fold enrichment (6-mer frequency, TF over GST control). Further, the binding signal with ETV3 is 1.77 fold enrichment (6-mer frequency, TF over GST control); with ETV6 it was 1.73 fold enrichment (6-mer frequency, TF over GST control).
